Measurements reported in ChEMBL document CHEMBL3988442, “University of Dundee, Small-Polar-MMV Screening Library” (2021).
Out of some 67,000 compounds screened, about 300 (0.45%) showed an effect of 50% or more. The list comes from a sample in which strong results are over-represented; it also holds similar structures and randomly drawn compounds.

target: Polyketide synthase Pks13 (Mycobacterium tuberculosis (strain ATCC 25618 / H37Rv)) (UniProt I6X8D2); test: Mycobacterium tuberculosis Polyketide synthase 13 Thioesterase (PKS13); assay type: functional; design: scale not given: in the data most compounds retested in dose-response had high values; conditions: 30 µM
Sequence (I6X8D2 whole entry): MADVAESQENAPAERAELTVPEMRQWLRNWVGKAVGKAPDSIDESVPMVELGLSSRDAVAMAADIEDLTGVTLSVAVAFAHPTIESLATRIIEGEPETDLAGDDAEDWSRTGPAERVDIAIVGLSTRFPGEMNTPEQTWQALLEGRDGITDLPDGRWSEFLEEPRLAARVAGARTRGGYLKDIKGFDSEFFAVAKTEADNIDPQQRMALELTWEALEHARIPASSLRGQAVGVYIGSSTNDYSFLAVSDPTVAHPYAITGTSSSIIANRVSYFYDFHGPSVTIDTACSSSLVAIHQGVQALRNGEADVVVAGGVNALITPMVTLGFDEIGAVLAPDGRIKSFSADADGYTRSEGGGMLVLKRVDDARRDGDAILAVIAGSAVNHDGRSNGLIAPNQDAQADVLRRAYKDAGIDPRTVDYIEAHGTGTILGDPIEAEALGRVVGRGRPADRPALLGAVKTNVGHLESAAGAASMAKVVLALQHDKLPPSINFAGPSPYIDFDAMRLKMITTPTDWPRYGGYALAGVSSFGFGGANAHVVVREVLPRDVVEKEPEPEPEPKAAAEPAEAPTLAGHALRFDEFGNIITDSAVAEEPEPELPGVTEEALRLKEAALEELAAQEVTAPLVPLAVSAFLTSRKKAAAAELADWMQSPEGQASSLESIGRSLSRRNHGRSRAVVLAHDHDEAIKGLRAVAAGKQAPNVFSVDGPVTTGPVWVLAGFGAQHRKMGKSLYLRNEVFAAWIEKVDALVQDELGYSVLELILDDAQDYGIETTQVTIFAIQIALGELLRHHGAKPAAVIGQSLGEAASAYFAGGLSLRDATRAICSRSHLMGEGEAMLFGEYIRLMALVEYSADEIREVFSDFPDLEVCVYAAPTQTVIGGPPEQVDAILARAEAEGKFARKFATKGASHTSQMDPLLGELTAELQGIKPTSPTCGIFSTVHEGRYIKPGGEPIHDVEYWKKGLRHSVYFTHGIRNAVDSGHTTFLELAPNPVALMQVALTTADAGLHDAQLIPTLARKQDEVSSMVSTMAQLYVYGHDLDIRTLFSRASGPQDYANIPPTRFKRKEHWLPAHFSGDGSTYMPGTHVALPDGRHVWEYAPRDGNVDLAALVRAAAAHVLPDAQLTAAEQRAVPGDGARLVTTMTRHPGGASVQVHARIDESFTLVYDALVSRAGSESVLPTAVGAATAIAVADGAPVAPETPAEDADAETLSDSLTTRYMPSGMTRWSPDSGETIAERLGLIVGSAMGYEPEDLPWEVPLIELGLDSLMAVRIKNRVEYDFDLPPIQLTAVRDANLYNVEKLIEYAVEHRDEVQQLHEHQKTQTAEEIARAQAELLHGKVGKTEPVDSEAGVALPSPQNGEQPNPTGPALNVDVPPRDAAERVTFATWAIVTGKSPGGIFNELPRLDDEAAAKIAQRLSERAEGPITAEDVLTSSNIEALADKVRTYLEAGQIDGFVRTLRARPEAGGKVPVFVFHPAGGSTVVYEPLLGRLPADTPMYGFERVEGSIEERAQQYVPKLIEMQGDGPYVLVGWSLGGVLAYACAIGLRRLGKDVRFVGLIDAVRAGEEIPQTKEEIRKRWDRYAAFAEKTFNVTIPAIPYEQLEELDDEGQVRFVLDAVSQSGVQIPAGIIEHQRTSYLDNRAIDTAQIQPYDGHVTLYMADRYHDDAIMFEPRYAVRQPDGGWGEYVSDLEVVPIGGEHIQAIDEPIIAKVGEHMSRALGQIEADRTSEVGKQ

| Compound | Percent Effect [%] |
| --- | --- |
| COc1ccc(CC(C)Nc2cccc(F)c2)cc1 (stereo not given) | 8.52 |
| CCC(=O)NCC(CC)Oc1cccc(F)c1 (stereo not given) | -2.34 |
| CN(C)C(=O)[C@]12CCCN(CC3CC3)C[C@H]1CN(c1ccccn1)C2 | -21.7 |
| Cc1nnc([C@@H]2CC[C@@H]3[C@@H](CCN3S(=O)(=O)c3cccnc3)O2)o1 | -18.5 |
| CC(C)CNC(=O)c1cn(-c2ccccn2)c(=O)c2ccccc12 | 42.5 |
| O=c1[nH]c(NCCCO)nc2c1C1(CCCC1)Cc1ccccc1-2 | 55.4 |
| Cc1csc2ncc(-c3ccnc(N4CCN(C)CC4)n3)c(=O)n12 | -27.4 |
| Cc1cc(CN2C[C@H]3CCC[C@@]3(COCC3CCOCC3)C2)no1 | -40.7 |
| O=S(=O)(c1ccc(N2CCCCC2)c2nonc12)N1CCCCC1 | 29.3 |
| Cn1ccnc1CN1CC[C@@H]2[C@@H](CCC(=O)N2CCc2c[nH]cn2)C1 | -26.1 |
| CC(C)N1CCO[C@H]2CN(Cc3cc[nH]n3)C[C@H]21 | -16.1 |
| O=C(Nc1cnccn1)[C@H]1CO[C@H]2CCN(c3ncc(F)cn3)C[C@H]2C1 | -40.3 |
| O=C(O)CSc1nccc(-c2ccc3c(c2)OCO3)n1 | 51.8 |
| CCS(=O)(=O)N1C[C@H]2CN(Cc3ccc(OC)cc3)C(=O)[C@H]2C1 | -7.48 |
| CCC1=N[C@@]2(CC[C@@H]3CN(C(=O)Nc4ccccc4)C[C@@H]32)C(=O)N1C | 7.9 |
| CCS(=O)(=O)N1C[C@H]2CN(c3cnn(C)c3)C(=O)[C@H]2C1 | -4.27 |
| Cc1cnc(N2CC[C@H]3[C@@H]2CCC(=O)N3c2ccccc2)nc1 | -48.4 |
| COc1ccc(C2Nc3ccccc3NC3=C2C(=O)NC3)cc1OC (stereo not given) | -7.87 |
| CC(C)OCc1ncn2c1CN(Cc1ccc(F)cc1)CCC2 | -26.5 |
| Cc1cc(C)n(-c2cncc(NCCC(=O)NC(C)C)n2)n1 | 62.4 |
| CN(Cc1ccccc1)C(=O)c1nc(S(C)(=O)=O)n2ccccc12 | -33.7 |
| O=C(c1ccccc1)N1C[C@@H]2CC[C@H](C1)N(S(=O)(=O)c1cccnc1)C2 | -34.5 |
| CNC(=O)CN1CCO[C@H]2CN(CC3CCOC3)C[C@H]21 (stereo not given in full) | -18.9 |
| Cc1ccc(S(=O)(=O)n2ccn(C(=O)COc3ccccc3)c2=O)cc1 | -1 |
| Cc1ccnc(OC[C@]23COC[C@H]2CN(C(=O)c2ncccn2)C3)n1 | 64 |
| CC(=O)N1CCS(=O)(=O)[C@@H]2CCN(CC(C)C)CC[C@@H]21 | -16.8 |
| c1ccc2c(c1)CN(c1ncnc3c1CCNC3)CCO2 | -34 |
| CCn1cc(-c2cc(C(F)F)n3nc(CCC(=O)O)nc3n2)cn1 | 32.3 |
| CNC(=O)COc1ccc(CNc2cncc(-n3cccn3)n2)cc1 | 70.7 |
| O=C(CC1CCCC1)N1C[C@H](Oc2cccnc2)[C@H]2OCCC[C@H]21 | -7.32 |
